Source: PubChem BioAssay (National Center for Advancing Translational Sciences (NCATS))
BRCA1 expr act = BRCA1 expression activation. actives 1.1% (n = 380,000). Potency, µM (series often up to 46.1 µM), for inactives: top-dose activation, usual class: activators. MCF7-BRCA1-FFLuc reporter, luminescence, 48 h; response scale: scaled: vehicle 0%, 10 µM genistein 100%; note: potency is the fitted concentration of half-maximal effect; nearly all actives have a fitted effect of over 80% in size
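Compounds are tested at multiple concentrations on MCF7 BRCA1-luciferase reporter cells seeded at 2000 per well; after 48 h, a single luminescence end-point is taken and curves fitted to the normalized data.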
CCT modulator = cytosolic chaperonin activity modulation; purified chaperonin ATPase assay, HTRF ADP detection, 30 min; activity change, % (no concentration beside the values), hits read low; actives 0.3% (n = 360,000); AID 651819; in the data active = activity change below about -30%; note: % is set by controls: 0 for no effect and ±100 for the full control effect
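Nucleotide hydrolysis assay: TRiC at 20–40 nM final (set by batch activity) with 10 uM ATP, 30 min at 37 °C, in presence of 76 uM compound. Detection by competitive ADP HTRF, 30 min ambient.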
AT treatment = potential ataxia-telangiectasia treatment; F2112 A-T fibroblasts, KAP-1 phosphorylation AlphaLISA; neocarzinostatin DNA damage 30 min before lysis; Potency, µM (top dose mostly 57.5 µM), for inactives: at the highest dose activation, actives largely listed as activators; actives 0.19% (n = 320,000); AID 485349; note: potency is the fitted concentration of half-maximal effect; % of control where 0% means no effect; nearly all actives have a fitted effect of over 45% in size
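hTERT-immortalized A-T patient fibroblasts (F2112), 500 cells/well in OPTI-MEM, 1% FBS, got compounds for 60 min, then NCS for 30 min at 37C. Lysates were then assayed for phospho-KAP-1 by AlphaLISA (anti-pKAP1 donor, anti-KAP1 acceptor beads), 6 hr at 25C.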
pAkt inh = Akt phosphorylation inhibition; AID 651550; activity change, % for hits at 50 µM; Neuro2A IGF-stimulated pAkt S473 HTRF, 20 min; stronger effect = lower value; actives 0.32% (n = 360,000); in the data active = activity change below about -80%; inconclusive = mostly about -51% to -80%; note: % is set by controls: 0 for no effect and ±100 for the full control effect
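Neuro2A cells in DMEM with 0.5% FBS, overnight at 37 deg C, given compound at single 50 µM final, then IGF (6 nM final) for 20 min at 37 deg C. Lysed; phospho-Akt Ser473 by HTRF after 24 h, 665/615 ratio.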
Mm-Cpn inhibitor = M. maripaludis TRiC chaperonin inhibition. actives 0.031% (n = 330,000). Potency, µM (top dose mostly 76.9 µM), for inactives: top-dose activity, negative = inhibition, actives largely listed as inhibitors. AID 504842. purified Mm-Cpn ATPase, ADP Transcreener TR-FRET; note: potency is the fitted concentration of half-maximal effect; % is set by controls: 0 for no effect and ±100 for the full control effect; nearly all actives have a fitted effect of over 80% in size
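Measured: ADP formation by purified Mm-CPN. Conditions: 25 nM protein, 10 uM ATP, Tris pH 7.4 with Mg2+, K+ and DTT, 37°C for 30 min. Detection: Transcreener HTRF after 30 min at room temperature.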
Numbers without * were called inactive; i = inactive; u = inconclusive; x = no result given; [ ] = another dose, or the depositor's remark. Sampled rows, rich in hits. Any-hit rate of the full collection: about 1.8%. Unless noted, calls come from the whole dose curve; as a rule, active = well fitted curve in the direction sought with a large enough effect; inconclusive = small, poorly fitted or top-dose-only effect, or another doubt; inactive = no such curve, though single readings can be large; an effect the other way counts as inactive or inconclusive.

SMILES | BRCA1 expr act | CCT modulator | AT treatment | pAkt inh | Mm-Cpn inhibitor
C/C(=N\Nc1ccc(Cl)c(C(=O)O)c1)c1ccc2c(c1)OCO2 | u | -54.6* | -4.8% | i | -1.7%
Fc1cc(Br)ccc1COc1ccc(-c2nnco2)cc1 | 6.31µM* | 0.3 | 5.9% | i | 2.8%
C/C(N)=C(/C#N)C(=O)CSc1nnc(Nc2c(C)cccc2C)s1 | -2.5% | 1.2 | -1.6% | i | 0.3%
O=C(Nc1c(Cl)cc([N+](=O)[O-])cc1Cl)c1cc(Cl)ccc1O | -32.3% | x | x | x | x
O=C(O)c1ccccc1C(=O)Nc1ccc(-c2csc(-c3ccccc3)n2)cc1 | 7.08µM* | 1.0 | -3.7% | i | u
Cc1cccc(Nc2nnc(SCC(=O)NC3CCCc4ccccc43)s2)c1C (stereo not given) | -70.9% | -0.1 | 8.7% | i | -4.0%
COc1ccc(N2CCN(C(=O)c3cc(S(=O)(=O)N4CCCCCC4)ccc3OC)CC2)cc1 | -27.6% | 1.4 | -9.5% | i | -2.2%
O=C(Nc1ccc(Cl)cc1)c1csc(-c2ccccc2)n1 | -42.0% | -1.8 | 17.8µM* | i | 0.2%
CCOc1ccc(-c2ccc(SCC)nn2)cc1 | 56.9% | 0.9 | -0.5% | i | -0.2%
Cc1cnccc1/C=C/c1ccc(N)cc1 | 41.2% | x | x | x | x
COC(=O)CSc1nc2cc(OC)ccc2cc1C#N | u | -1.4 | 28.4% | i | -23.0%
CN(C)CCCNc1oc(-c2ccc(Cl)cc2)nc1C#N | 11.7% | -0.6 | -6.0% | i | -6.2%
CSc1ccc(CCNC(=O)Cn2ncc3c(=O)oc4ccccc4c32)cc1 | 10.8% | x | x | x | x
O=C(Nc1cccnc1)c1cc2c(s1)-c1ccccc1OC2 | -37.1% | -71.2* | 21.8% | x | -1.0%
CCCCn1c(N)c(N(CCOC)C(=O)CCC2CCCCC2)c(=O)[nH]c1=O | 3.0% | -1.9 | 3.3% | i | 0.9%
O=C(Nc1ccc(N2CCN(c3ncccc3C(F)(F)F)CC2)nc1)c1cccs1 | -84.8% | 2.0 | -15.7% | i | 1.0%
O=C(Nc1ccc(Cl)cc1)c1csc(-c2ccncc2)n1 | 0.0% | 2.1 | 1.5% | i | 4.1%
C/C(N)=C(/C#N)C(=O)CSc1nnc(Nc2cccc(C)c2C)s1 | 11.2µM* | -2.9 | 6.5% | i | 0.9%
Cc1cccc(Nc2nnc(SCC(=O)c3ccc(Br)s3)s2)c1C | -38.2% | 1.9 | 1.9% | i | 39.8µM*
C/C(=N\Nc1cc(N2CCOCC2)ncn1)c1ccccc1 | 1.78µM* | 0.8 | -1.8% | i | 0.8%
CCc1ccc(-c2ccc(SCc3ccccn3)nn2)cc1 | 5.01µM* | -1.3 | -5.6% | i | 1.8%
O=C(C[n+]1ccc2ccccc2c1)c1ccc(O)c(O)c1 | 6.3% | x | x | x | x
CCN(C(=O)Cn1cnc2onc(-c3ccc(F)cc3)c2c1=O)c1ccc(OC)cc1 | -2.4% | x | x | x | x
CCOc1ccc(-c2ccc(SCc3ccccn3)nn2)cc1 | 4.47µM* | 0.2 | 1.8% | i | -1.4%
CN1CCN(S(=O)(=O)c2cccc(S(=O)(=O)c3ccc(Cl)c(Cl)c3)c2)CC1 | -27.3% | -0.9 | 2.8% | -108.1%* | 0.7%
SMILES | BRCA1 expr act | CCT modulator | AT treatment | pAkt inh | Mm-Cpn inhibitor
CCOC(=O)N1CCN(/[N+]([O-])=N/Oc2ccc(C(F)(F)F)cc2[N+](=O)[O-])CC1 | 0.0% | x | x | x | x
CSc1ccc2nnc(-c3ccc(C)cc3)n2n1 | -0.4% | x | x | x | x
CC(O)(c1cccc(F)c1)c1nc(-c2cccc(C(=O)O)c2)cs1 (stereo not given) | 100.5% | 1.1 | x | i | x
O=C(NCC1CC1)c1cccc2c(-c3ccc(F)c(F)c3)coc12 | 3.55µM* | 1.0 | x | i | x
CC(CCC(C)[n+]1cccc(Br)c1)[n+]1cccc(Br)c1 (stereo not given) | 6.1% | x | x | x | x
c1ccc(-c2csc(NC3CCCCC3)n2)cc1 | 2.82µM* | -2.3 | -10.8% | i | -22.4%
CS(=O)(=O)N1CCN(Cc2cc3nc(-c4cccc5[nH]ncc45)nc(N4CCOCC4)c3s2)CC1 | -69.9%[92.2 µM] | x | x | x | x
c1cn2cc(-c3ccc4c(c3)OCO4)nc2s1 | u | -62.9* | 2.9% | x | 2.1%
O=C(NCc1ccncc1)C12CC3CC(CC(C3)C1)C2 | -3.3% | -84.3* | 19.7% | i | 1.4%
COc1cc(N(C)C)c(OC)cc1/C=C1\Cc2ccccc2C1=O | -24.8% | x | x | x | x
CC1=NN(c2ccc(C)c(C)c2)C(=O)/C1=C\C=C\c1ccc([N+](=O)[O-])o1 | -64.2% | -2.0 | 31.6µM* | i | 1.2%
Cc1ccc(-n2c(C)nn(CCOc3ccccc3)c2=O)cc1 | 6.31µM* | -3.1 | 1.5% | i | 0.0%
CCc1ccccc1NC(=O)c1ccc(-c2csc(C)n2)cc1 | 3.55µM* | -0.5 | 9.3% | i | -11.9%
Cc1cccc(C2=NN(c3ccc(Br)cc3)[C@@H](C(=O)N3CCOC3=O)[C@@H]2c2ccc(Cl)cc2)c1 | -23.8% | 0.3 | -5.1% | i | -18.4%
Oc1ccc(/C=N/NC(=S)Nc2cccnc2)cc1 | u | 1.6 | 18.3% | i | -0.1%
CCN(CC)C(=O)CCCSc1nnc(Nc2ccccc2F)s1 | 4.47µM* | -1.9 | -0.6% | i | -1.6%
O=C(OCc1ccccc1)c1ccc2c(c1)-c1ccccc1C2=O | 8.91µM* | -13.1 | -14.3% | i | 3.1%
CC1(C)C2CCC1(C)C(NC(=O)COC(=O)c1ccc(S(C)(=O)=O)c([N+](=O)[O-])c1)C2 (stereo not given) | -68.8% | x | x | x | x
CC1CCN(S(=O)(=O)c2cc(C(=O)Nc3ccccn3)ccc2Br)CC1 | -16.0% | -3.1 | 3.8% | i | -4.4%
COc1cc2nc(N3CCN(C)CC3)nc(NC(C)C)c2cc1OC | 4.5% | x | x | x | x
O=C(Nc1cc(Cl)cc(Cl)c1)c1cnn2c1NC(=C1CC1)C=C2C(F)F | -13.9% | x | x | x | x
Cc1cc(N2CCOCC2)nc(SCc2ccc(Cl)cc2Cl)n1 | -12.9% | -1.0 | 3.0% | -109.9%* | -2.7%
O=C(COc1ccc([N+](=O)[O-])cc1)NNC(=O)Nc1ccccc1F | 9.7% | -1.5 | u | i | 1.4%
N/C(=N\O)c1ccc(N2CCN(c3ncccc3C(F)(F)F)CC2)nc1 | 3.55µM* | 2.5 | -7.2% | i | 0.6%
O=C(Nc1ccc(-c2csc(-c3ccccc3)n2)cc1)c1ccccc1Cl | -64.0% | -3.4 | 8.6% | i | -6.9%
Fc1ccc(COc2ccc(-c3nnco3)cc2)c(Cl)c1 | 8.91µM* | 1.8 | 0.3% | i | 1.2%
